In publication PMC8159961, “Exploring protein hotspots by optimized fragment pharmacophores” (Nature Communications, 2021) one finds Thrombin data, which are given here for 40 molecules.

Values without a mark were called inactive. How the calls were made is not given here.

The target of this assay is thrombin (human, UniProt P00734). Nature of the assay: primary screen, binary call; higher = more effect of the substance. Details: screenings were carried out in duplicate in one independent experiment. The conditions noted are these: 200 µM. On the procedure: Protease inhibitory assays were performed in transparent microtiter plates in a final volume of 200 µL with the use of chromogenic substrates. The reaction rates in the absence and in the presence of the inhibitor were measured; screenings were carried out in duplicate in one independent experiment and Ki values were determined in triplicate in two independent experiments.
`O=c1[nH]ncc2c1oc1ccccc12`: the Thrombin was 0.

In the case of `Clc1ccc2nnnn2n1`, the Thrombin is 0.

Take `c1ccc2oc(C3CCCNC3)nc2c1` (stereo not shown): the Thrombin is 0.

With `Nc1ccc(-c2ccccc2)cc1C(=O)O`, the Thrombin is 0.

For the molecule `O=C(O)C1CCN(c2ncccn2)CC1`, the Thrombin was 1 (active).

With `COc1ccc(C2=CCNCC2)cc1`, the Thrombin was 0.

With `Fc1ccc2c(C3CCNCC3)c[nH]c2c1`, the Thrombin is 0.

In the case of `Cc1cnc(C(F)(F)F)cn1`, the Thrombin was 0.

`CC(=O)c1ccc2c(c1)CNCC2`: the Thrombin was 0.

As for `Cc1ccc(C)n1Cc1ccccc1Cl`, the Thrombin is 0.

As to `O=C(O)c1cccc(Nc2ncccn2)c1`, the Thrombin was 0.

Turning to `O=C1CSC(Nc2ccc(F)cc2)=N1`, the Thrombin is 0.

As to `CC1(C)OC(=O)c2cc(Br)c(O)cc2O1`, the Thrombin is 0.

Turning to `O=C(c1ccccc1F)N1CCNCC1`, the Thrombin is 0.

Turning to `FC1(F)CNCC(F)(F)O1`, the Thrombin is 0.

For `COc1cccc(NC2=NCCCCC2)c1`, the Thrombin is 0.

`Cc1nc(-c2ccccc2)cs1`: the Thrombin was 0.

Consider `CCc1nccn1CC(=O)O`, for which the Thrombin was 0.

On to `N#CCCN1CCc2ccccc21`, for which the Thrombin is 0.

For `CN1CC(=O)NC1=O`, the Thrombin is 0.

As for `NCC1(c2ccccc2)CCOCC1`, the Thrombin is 0.

For the molecule `Oc1ccccc1N1CCCCC1`, the Thrombin was 0.

For `CC(=O)c1ccc2c(c1)CCCN2`, the Thrombin was 0.

Take `COc1ccc(CN2CCNCC2)cc1F`: the Thrombin was 0.

Regarding `CCn1cnc2ccccc21`, the Thrombin is 0.

`O=C(CN1CCNCC1)c1ccccc1`: the Thrombin was 0.

As for `O=C(Nc1ccccc1)C1CC1`, the Thrombin is 0.

Turning to `C1=C[C@H]2O[C@@H]1c1ccccc12`, the Thrombin is 0.

For the molecule `O=C(NC1CC1)c1ccccc1O`, the Thrombin is 0.

For `NC1CCc2ccccc21` (stereo not shown), the Thrombin was 0.

With `CC(CN)N1CCc2sccc2C1` (stereo not shown), the Thrombin was 0.

As to `CC1CCc2sc(C(=O)O)cc2C1` (stereo not shown), the Thrombin was 1 (active).

As for `c1ccc(-c2ccncc2)cc1`, the Thrombin is 0.

On to `Nc1nnc(-c2cccs2)[nH]1`, for which the Thrombin is 1 (active).

Take `c1ccc2c(N3CCNCC3)ccnc2c1`: the Thrombin is 0.

Regarding `Cn1nc(C(F)(F)F)cc1O`, the Thrombin is 0.

Take `COC(=O)c1c(C)nc(C2CC2)[nH]c1=O`: the Thrombin is 0.

`Cn1c(N)nc2ccccc21`: the Thrombin is 0.

On to `Cc1ccc(CCNc2ccccc2)cn1`, for which the Thrombin was 0.

As for `O=C1NC2(CCCC2)Nc2ccccc21`, the Thrombin was 0.
